In PubChem BioAssay (NCATS):
Results filed as inconclusive are left out. The source made the active and inactive calls. Calls follow the shape of the dose curve; as a rule, active = well fitted inhibition curve with a large enough effect; inconclusive = small, poorly fitted or top-dose-only effect; inactive = flat fitted curve, though single readings scatter.

Tests used:
Experiment in all cases: qHTS profiling for inhibitors of Plasmodium falciparum proliferation (AID 504749); also: nearly all actives have a fitted effect of over 60% in size
Conditions in all cases: P. falciparum in erythrocytes, SYBR Green DNA, 72 h; series mostly up to 28.7 µM
[1] = test system: CP335
Method in brief: (§1)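 Readout was DNA-dye fluorescence from lysed cultures, ex 485/em 535 nm. Parasitized red cells had grown 72 h with compound; data scaled between 0.29 uM artemisinin and DMSO wells and corrected using vehicle-only plates.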

[2] = test system: DFO2036
Method in brief: as §1

[3] = test system: DIV14
Method in brief: as §1

[4] = test system: DIV17
Method in brief: as §1

[5] = test system: DIV30
Method in brief: as §1

[6] = test system: Dd2
Method in brief: as §1

[7] = test system: ECU
Method in brief: as §1

[8] = test system: FAB9
Method in brief: as §1

[9] = test system: GB4
Method in brief: as §1

[10] = test system: HB3
Method in brief: as §1

Measured: Potency

CCOC(=O)c1cccnc1
inactive: all assays above

O=C(CN1CCNCC1)NC1CCCCC1
inactive: all assays above

Cc1ncc(CO)c(CN)c1O
inactive: all assays above

CCCCCCCCCCCCCCCCC(C(=O)O)C(O)(CC(=O)O)C(=O)O (stereo not given)
inactive: all assays above

Cc1cccc(C)c1NC(=O)CC12CCCN1CCC2
inactive: all assays above

CCCCCCCCCCCCCCCCN
inactive: all assays above

NC(N)=NCCN1CCCCCCC1
inactive: all assays above

O=C(O)Cc1ccc(CCNS(=O)(=O)c2ccc(Cl)cc2)cc1
inactive: all assays above

CCCOC(=O)c1ccc(N)cc1
inactive: all assays above

CN(C/C=C/C#CC(C)(C)C)Cc1cccc2ccccc12
inactive: all assays above

COC(=O)c1cccnc1
inactive: all assays above

CC(C)CCOC(=O)c1ccc(N(C)C)cc1
inactive: all assays above

Cc1onc(-c2ccccc2)c1-c1ccc(S(N)(=O)=O)cc1
inactive: all assays above

Cc1c(N(C)C)c(=O)n(-c2ccccc2)n1C
inactive: all assays above

Nc1ncnc2c1ncn2[C@@H]1O[C@H](COP(=O)(O)O)[C@@H](O)[C@H]1O
inactive: all assays above

NNC(=O)CP(=O)(c1ccccc1)c1ccccc1
inactive: all assays above

Cc1ccc(C(C)C)c(O)c1
inactive: all assays above

O=C(NCN1CCOCC1)c1cnccn1
inactive: all assays above

CCN(CC)CCc1nc(-c2ccccc2)no1
inactive: all assays above

Cc1c(NC(=O)c2cccnc2)c(=O)n(-c2ccccc2)n1C
inactive: all assays above

Cc1cccc(Nc2ccccc2C(=O)O)c1C
inactive: all assays above

COc1cc(C(=O)NCCCCCC(=O)O)cc(OC)c1OC
inactive: all assays above

C[C@@H](N)C(=O)O
inactive: all assays above

c1ccc2[nH]ccc2c1
inactive: all assays above
